These results are taken from PubChem BioAssay (NCATS).

Several values for one entry are separate records, joined by “and”; a condition that tells them apart may be missing. Equal values may be shown once. Results filed as inconclusive are left out. The source holds several records for some structures; these can differ, active in one and inactive in another. Activity calls are given as the source filed them. Unless noted, calls come from the whole dose curve; as a rule, active = well fitted curve in the direction sought with a large enough effect; inconclusive = small, poorly fitted or top-dose-only effect, or another doubt; inactive = no such curve, though single readings can be large; an effect the other way counts as inactive or inconclusive.

In assay [1] the target is Calcium and integrin-binding protein 1 (Homo sapiens) (UniProt Q99828). Nature of the assay: Validation qHTS for Identification of Calcium Integrin Binding protein 1 (CIB1) Competitor (AID 1508618). Note: % is set by controls: 0 for no effect and ±100 for the full control effect. The procedure, abridged: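 CIB1-GST (1 uM final) incubated 15 min at room temperature with compounds (up to 114 uM), then FITC-labelled alphaIIb peptide (100 nM) added. FP read (Ex 480/Em 540) after 15 min, pH 7.4 buffer containing 5 mM CaCl2.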
Calcium and integrin-binding protein 1 (Homo sapiens), sequence (Q99828 whole entry, looked up): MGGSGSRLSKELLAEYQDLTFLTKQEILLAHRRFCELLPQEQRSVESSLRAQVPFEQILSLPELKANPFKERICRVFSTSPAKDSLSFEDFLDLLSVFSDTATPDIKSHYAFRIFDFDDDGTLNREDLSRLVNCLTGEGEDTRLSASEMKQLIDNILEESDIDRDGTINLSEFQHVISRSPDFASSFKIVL
(In general: qHTS replaces the single test concentration by a dilution series.)

Assay [2] is described as follows: Counterscreen qHTS for small molecule stabilizers of the endoplasmic reticulum resident proteome: GLuc-NoTag assay (AID 1508627). Note: potency is the fitted concentration of half-maximal effect. The procedure, abridged:
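Counterscreen line: SH-SY5Y-GLuc-NoTag. Seed, 5 h; compound, 19 h; thapsigargin 100 nM, 4 h; 37C/5% CO2. Readout: secreted GLuc luminescence, coelenterazine 0.07x final, no lysis.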
In general terms: Counterscreens check selectivity or assay interference.

Assay [3] can be described thus: Confirmatory qHTS for small molecule stabilizers of the endoplasmic reticulum resident proteome: Secreted ER Calcium Modulated Protein (SERCaMP) assay (AID 1508628). Note: nearly all actives have a fitted effect of over 40% in size. Note: potency is the fitted concentration of half-maximal effect. The procedure, abridged:
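Reporter secretion upon ER calcium depletion (100 nM thapsigargin, 4 h, 37C) is measured as medium luminescence with coelenterazine, after 16 h compound pretreatment of SH-SY5Y-GLuc-SERCaMP cells; primary at three concentrations up to 38.3 uM, follow-up at 11 (up to 76.6 uM).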

Assay [4] in a line: Cell Viability qHTS for small molecule stabilizers of the endoplasmic reticulum resident proteome (AID 1508629).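 Note: human SH-SY5Y neuroblastoma cells carrying the GLuc-SERCaMP reporter; compound exposure about 46 h in total before the viability read; % is set by controls: 0 for no effect and ±100 for the full control effect.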 The settings on record: cell viability counter-screen, 100 nM thapsigargin for final 4 h.
A short description of assay [5]: Primary qHTS for small molecule stabilizers of the endoplasmic reticulum resident proteome: Secreted ER Calcium Modulated Protein (SERCaMP) assay (AID 1508630). Note: potency is the fitted concentration of half-maximal effect. The procedure, abridged: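 The SH-SY5Y reporter protocol was run at 3 concentrations up to 38.3 uM (primary) or 11 concentrations (follow-up): 16 h compound, 100 nM thapsigargin for 4 h, then extracellular luciferase luminescence.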

The next assay concerns the target Papain (Carica papaya) (UniProt P00784). The experiment in a line: Primary qHTS assay for inhibitors of the protease papain (AID 1645873).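 Note: papain turnover of Z-FR-AMC read as the AMC fluorescence gain over 10 min; series mostly up to about 50 µM; % is set by controls: 0 for no effect and ±100 for the full control effect.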
The nature of assay [6]: Primary qHTS for inhibitors of nuclear receptor binding SET domain protein 2 (NSD2) in an isogenic RCH-ACV NSD2 p.E1099K mutant (9B) (AID 1645876). Note: nearly all actives have a fitted effect of over 70% in size. Note: potency is the fitted concentration of half-maximal effect.
Assay [7] can be described thus: Primary qHTS for inhibitors of nuclear receptor binding SET domain protein 2 (NSD2) in an RCH-ACV wild type WT cells (2C) (AID 1645877). Note: nearly all actives have a fitted effect of over 70% in size. Note: potency is the fitted concentration of half-maximal effect.
The target of assay [8] is Calcium and integrin-binding protein 1 (Homo sapiens) (UniProt Q99828). Nature of the assay: Primary qHTS for Identification of Calcium Integrin Binding Protein 1 (CIB1) Competitor (AID 1508620). Note: top concentration of the series differs between compounds; % is set by controls: 0 for no effect and ±100 for the full control effect. The procedure, abridged: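 Fluorescence polarization competition: GST-tagged CIB1 (1 uM final) preincubated with compound 15 min at room temperature, then FITC-labelled alphaIIb peptide (100 nM final) added. After 15 min at room temperature, polarization read at Ex 480/Em 540.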

In assay [9] the target is Rap guanine nucleotide exchange factor 3 (Homo sapiens) (UniProt O95398). Nature of the assay: Confirmatory qHTS for antagonist of cAMP-regulated guanine nucleotide exchange factor 3 (EPAC1) (AID 1645880).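 Note: plate controls were DMSO only for no effect and full effect of the ATA control for full effect; nearly all actives have a fitted effect of over 55% in size.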 The procedure, abridged:
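Released BODIPY-GDP fluoresces less than Rap1-bound BODIPY-GDP; the signal is followed at 480/540 nm at 5-min intervals over 30 min, after 5 min at room temperature. Reactions contain 100 nM EPAC1, 250 nM RAP1B-BODIPY-GDP and 50 uM GDP; results are normalized to ATA and DMSO.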

For assay [10] the target is unchanged. The experiment in a line: Confirmatory qHTS for agonist of cAMP-regulated guanine nucleotide exchange factor 3 (EPAC1) (AID 1645881).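 Note: EPAC1 catalysed release of BODIPY-GDP from Rap1B seen as fluorescence loss; 100% = effect of cAMP agonist control; nearly all actives have a fitted effect of over 75% in size.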
In assay [11] the target is Rap guanine nucleotide exchange factor 4 (Homo sapiens) (UniProt Q8WZA2). Nature of the assay: Confirmatory qHTS for agonist of cAMP-regulated guanine nucleotide exchange factor 4 (EPAC2) (AID 1645884).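 Note: nucleotide exchange releases bodipy-GDP from Rap1 and this lowers its fluorescence; % is set by controls: 0 for no effect and ±100 for the full control effect; nearly all actives have a fitted effect of over 65% in size.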
Rap guanine nucleotide exchange factor 4 (Homo sapiens), sequence (Q8WZA2 whole entry, looked up): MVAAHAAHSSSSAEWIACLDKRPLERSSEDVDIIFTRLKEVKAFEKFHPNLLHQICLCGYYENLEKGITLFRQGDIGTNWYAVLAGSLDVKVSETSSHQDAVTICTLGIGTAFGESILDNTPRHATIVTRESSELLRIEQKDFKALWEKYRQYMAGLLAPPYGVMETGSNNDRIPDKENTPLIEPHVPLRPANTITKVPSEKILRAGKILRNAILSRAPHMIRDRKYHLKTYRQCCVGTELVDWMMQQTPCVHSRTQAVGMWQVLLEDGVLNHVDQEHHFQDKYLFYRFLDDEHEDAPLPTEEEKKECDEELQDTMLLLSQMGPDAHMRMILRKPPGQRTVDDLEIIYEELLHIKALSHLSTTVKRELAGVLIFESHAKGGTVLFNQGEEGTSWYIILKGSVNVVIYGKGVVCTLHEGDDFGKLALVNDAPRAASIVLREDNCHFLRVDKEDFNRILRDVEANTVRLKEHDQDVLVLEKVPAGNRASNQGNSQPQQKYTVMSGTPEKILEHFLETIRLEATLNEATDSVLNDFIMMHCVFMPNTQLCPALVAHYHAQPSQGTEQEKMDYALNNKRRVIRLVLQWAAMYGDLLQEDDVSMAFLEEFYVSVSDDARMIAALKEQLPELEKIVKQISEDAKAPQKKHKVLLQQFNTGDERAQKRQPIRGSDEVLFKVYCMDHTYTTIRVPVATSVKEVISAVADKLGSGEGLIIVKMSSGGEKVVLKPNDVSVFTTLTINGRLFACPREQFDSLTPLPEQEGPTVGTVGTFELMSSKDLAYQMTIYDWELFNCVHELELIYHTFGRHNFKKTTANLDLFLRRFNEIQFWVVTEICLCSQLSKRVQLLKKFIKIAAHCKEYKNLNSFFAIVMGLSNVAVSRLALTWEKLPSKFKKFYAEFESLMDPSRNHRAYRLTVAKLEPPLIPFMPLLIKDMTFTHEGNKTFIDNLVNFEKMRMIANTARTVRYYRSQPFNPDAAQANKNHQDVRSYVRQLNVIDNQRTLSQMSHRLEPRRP
The target is the same in assay [12]. Nature of the assay: Confirmatory qHTS for antagonist of cAMP-regulated guanine nucleotide exchange factor 4 (EPAC2) (AID 1645885). Note: potency is the fitted concentration of half-maximal effect; nearly all actives have a fitted effect of over 25% in size.
In assay [13] the target is Cytochrome P450 2D6 (Homo sapiens) (UniProt P10635). Nature of the assay: Cytochrome P450 family 2 subfamily D member 6 (CYP2D6) small molecule antagonists: luciferase biochemical (cell-free) qHTS assay (AID 1645840; active = well fitted curve in the direction sought with a large enough effect in the repeat runs; an effect the other way counts as inactive or inconclusive; note: nearly all actives have a fitted effect of over 55% in size; note: potency is the fitted concentration of half-maximal effect). The procedure, abridged:
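P450-Glo CYP2D6 system: proluciferin substrate converted by enzyme to luciferin, read by luminescence proportional to activity. Enzyme-substrate mix with compound 10 min at room temperature, then NADPH regeneration 1 h before detection reagent.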

A short description of assay [14]: A High-Content qHTS Against Drug Library for the Identification of Small Molecules that Inhibit DYT1 Early Onset Primary Dystonia-Associated Cell Pathology (AID 1645839; calls by dose curve; note: series mostly up to about 46 µM). The procedure, abridged:
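Cells were seeded and left for 24 h, then dosed with compound alongside tetracycline induction of mutant EGFP-TorsinA. They were incubated for 48 h, fixed in 4% paraformaldehyde, permeabilized and imaged for mislocalization (%pathology) and cell count.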

Assay [15] has as its target Cytochrome P450 2C9 (Homo sapiens) (UniProt P11712). The experiment in a line: Cytochrome P450 family 2 subfamily C member 9 (CYP2C9) small molecule antagonists: luciferase biochemical (cell-free) qHTS assay (AID 1645842; active = well fitted curve in the direction sought with a large enough effect in the repeat runs; an effect the other way counts as inactive or inconclusive; note: series mostly up to about 57 µM; % is set by controls: 0 for no effect and ±100 for the full control effect; nearly all actives have a fitted effect of over 55% in size). The procedure, abridged: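 P450-Glo CYP2C9 system: proluciferin substrate with enzyme in mix containing 0.4% BSA, 10 min at room temperature, then NADPH regeneration solution added and incubated 1 h at 37C. Detection reagent stopped reaction; luminescence read after 20 min as RLU.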

Assay [16] deals with Cytochrome P450 3A4 (Homo sapiens) (UniProt P08684). The experiment in a line: Cytochrome P450 family 3 subfamily A member 4 (CYP3A4) small molecule antagonists: luciferase qHTS assay (AID 1645841; active = well fitted curve in the direction sought with a large enough effect in the repeat runs; an effect the other way counts as inactive or inconclusive; note: nearly all actives have a fitted effect of over 45% in size). The procedure, abridged:
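P450-Glo CYP3A4 enzyme with proluciferin substrate preincubated 10 min with compound at room temperature, then NADPH regeneration 1 h. Luciferin detection reagent added for 20 min; luminescence recorded. Ketoconazole positive control.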

The target in assay [17] is N-terminal Xaa-Pro-Lys N-methyltransferase 1 (Homo sapiens) (UniProt Q9BV86). The experiment in a line: Confirmatory qHTS for Inhibitors of N-terminal methyltransferase 1 (NTMT1): MTaseGlo Assay (AID 1645874). Note: potency is the fitted concentration of half-maximal effect; nearly all actives have a fitted effect of over 65% in size. The procedure, abridged:
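MTase-Glo luminescence measured SAH formed by 125 nM NTMT1 from 100 uM SAM and 1 uM SPKRIA peptide over 30 min at room temperature, following 15 min compound preincubation. Percent inhibition against no-enzyme and DMSO controls gave 4-parameter Hill fits.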

Cytochrome P450 2D6 (Homo sapiens), sequence (P10635 whole entry, looked up): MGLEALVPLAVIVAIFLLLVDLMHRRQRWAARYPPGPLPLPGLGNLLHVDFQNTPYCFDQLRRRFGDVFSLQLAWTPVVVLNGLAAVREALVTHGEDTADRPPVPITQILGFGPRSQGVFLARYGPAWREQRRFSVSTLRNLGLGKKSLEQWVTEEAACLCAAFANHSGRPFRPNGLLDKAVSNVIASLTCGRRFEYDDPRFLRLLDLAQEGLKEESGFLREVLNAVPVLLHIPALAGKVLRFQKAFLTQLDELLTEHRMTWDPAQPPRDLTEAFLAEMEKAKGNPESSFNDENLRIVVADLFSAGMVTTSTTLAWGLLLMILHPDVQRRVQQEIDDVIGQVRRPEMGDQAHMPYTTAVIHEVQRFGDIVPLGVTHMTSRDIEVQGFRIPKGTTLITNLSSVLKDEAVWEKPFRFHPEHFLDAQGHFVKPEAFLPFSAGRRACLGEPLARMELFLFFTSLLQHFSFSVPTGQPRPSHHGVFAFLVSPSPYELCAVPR
Cytochrome P450 2C9 (Homo sapiens), sequence (P11712 whole entry, looked up): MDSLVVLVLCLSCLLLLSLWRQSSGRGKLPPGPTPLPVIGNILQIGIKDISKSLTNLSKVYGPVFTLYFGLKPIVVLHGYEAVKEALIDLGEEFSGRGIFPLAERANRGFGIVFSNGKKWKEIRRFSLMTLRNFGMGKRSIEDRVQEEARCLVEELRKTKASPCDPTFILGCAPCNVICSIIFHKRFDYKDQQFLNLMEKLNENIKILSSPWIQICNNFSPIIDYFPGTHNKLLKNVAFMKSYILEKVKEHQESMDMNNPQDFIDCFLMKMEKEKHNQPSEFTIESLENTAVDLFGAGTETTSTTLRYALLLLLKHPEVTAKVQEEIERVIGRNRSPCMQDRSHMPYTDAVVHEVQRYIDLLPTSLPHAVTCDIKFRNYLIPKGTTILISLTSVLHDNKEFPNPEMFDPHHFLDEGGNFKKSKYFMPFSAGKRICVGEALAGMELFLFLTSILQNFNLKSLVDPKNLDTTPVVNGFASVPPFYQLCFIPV
Papain (Carica papaya), sequence (P00784 whole entry, looked up, the tested form may be a part): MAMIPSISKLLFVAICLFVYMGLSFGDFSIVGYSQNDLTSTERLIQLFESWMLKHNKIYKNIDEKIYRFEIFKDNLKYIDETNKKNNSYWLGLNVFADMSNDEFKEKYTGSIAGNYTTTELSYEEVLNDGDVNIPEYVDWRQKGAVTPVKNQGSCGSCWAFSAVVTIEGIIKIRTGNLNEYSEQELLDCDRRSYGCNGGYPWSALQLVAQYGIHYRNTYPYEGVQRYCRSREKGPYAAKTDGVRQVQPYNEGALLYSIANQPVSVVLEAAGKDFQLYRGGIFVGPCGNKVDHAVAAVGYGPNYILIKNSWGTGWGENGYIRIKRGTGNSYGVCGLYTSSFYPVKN
Cytochrome P450 3A4 (Homo sapiens), sequence (P08684 whole entry, looked up): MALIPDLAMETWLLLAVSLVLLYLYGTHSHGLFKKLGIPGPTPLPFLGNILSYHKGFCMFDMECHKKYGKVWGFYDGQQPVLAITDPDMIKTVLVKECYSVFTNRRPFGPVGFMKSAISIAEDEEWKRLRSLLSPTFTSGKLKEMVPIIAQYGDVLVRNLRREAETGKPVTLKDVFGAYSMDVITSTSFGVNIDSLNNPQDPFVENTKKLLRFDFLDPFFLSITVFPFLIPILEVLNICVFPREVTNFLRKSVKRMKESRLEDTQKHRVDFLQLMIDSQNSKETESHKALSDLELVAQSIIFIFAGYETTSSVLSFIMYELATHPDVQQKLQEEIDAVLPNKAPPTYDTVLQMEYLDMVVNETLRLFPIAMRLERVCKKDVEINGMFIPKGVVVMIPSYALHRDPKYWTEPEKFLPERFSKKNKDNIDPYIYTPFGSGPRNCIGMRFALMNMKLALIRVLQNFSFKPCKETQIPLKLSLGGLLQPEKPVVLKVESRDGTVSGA
Rap guanine nucleotide exchange factor 3 (Homo sapiens), sequence (O95398 whole entry, looked up): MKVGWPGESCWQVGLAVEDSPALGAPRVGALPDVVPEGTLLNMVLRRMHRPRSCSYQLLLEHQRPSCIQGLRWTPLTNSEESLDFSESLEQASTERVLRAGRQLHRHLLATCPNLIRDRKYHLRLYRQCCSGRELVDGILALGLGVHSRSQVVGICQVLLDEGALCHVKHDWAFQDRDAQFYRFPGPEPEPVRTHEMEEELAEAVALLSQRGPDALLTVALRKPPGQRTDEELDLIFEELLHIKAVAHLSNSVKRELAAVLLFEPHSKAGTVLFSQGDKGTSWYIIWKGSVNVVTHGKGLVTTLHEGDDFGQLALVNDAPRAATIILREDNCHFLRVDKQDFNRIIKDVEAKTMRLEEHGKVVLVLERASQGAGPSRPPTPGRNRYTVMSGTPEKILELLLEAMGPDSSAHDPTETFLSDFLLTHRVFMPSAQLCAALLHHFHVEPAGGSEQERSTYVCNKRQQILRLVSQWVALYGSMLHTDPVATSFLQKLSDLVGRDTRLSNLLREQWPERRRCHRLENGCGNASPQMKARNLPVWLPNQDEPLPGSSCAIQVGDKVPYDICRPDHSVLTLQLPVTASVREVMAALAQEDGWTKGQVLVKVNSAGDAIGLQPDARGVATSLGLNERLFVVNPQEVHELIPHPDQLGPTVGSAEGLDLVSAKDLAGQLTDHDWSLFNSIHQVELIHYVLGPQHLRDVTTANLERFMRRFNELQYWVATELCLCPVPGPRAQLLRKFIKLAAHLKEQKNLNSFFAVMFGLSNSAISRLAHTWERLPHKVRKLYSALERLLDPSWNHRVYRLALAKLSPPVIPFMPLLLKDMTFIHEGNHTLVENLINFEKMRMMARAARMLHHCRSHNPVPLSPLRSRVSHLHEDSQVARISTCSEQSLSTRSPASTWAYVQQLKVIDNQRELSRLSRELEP
N-terminal Xaa-Pro-Lys N-methyltransferase 1 (Homo sapiens), sequence (Q9BV86 whole entry, looked up): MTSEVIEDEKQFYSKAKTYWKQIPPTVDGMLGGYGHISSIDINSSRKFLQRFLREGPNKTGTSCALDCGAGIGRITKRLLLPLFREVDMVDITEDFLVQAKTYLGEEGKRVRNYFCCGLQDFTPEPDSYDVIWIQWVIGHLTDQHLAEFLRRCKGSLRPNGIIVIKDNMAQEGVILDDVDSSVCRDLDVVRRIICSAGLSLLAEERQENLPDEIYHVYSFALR

`C[C@H](Cc1ccc(O)c(O)c1)[C@@H](C)Cc1ccc(O)c(O)c1`: the result in assay [1] was inactive. In addition, the Potency was 35.5 µM (active) in assay [2]; 7.94 µM (active) in assay [3]; 13.2 µM (active) and 7.31 µM (active) in [6]; 11.8 µM (active) and 7.31 µM (active) in assay [7]. In addition, the max response in [4] was -16.2% (inactive). Further, the Potency result (in [5]; with Papain (Carica papaya)) was “inactive” in each case.
`CC(=O)N1CCN(c2ccc(OC[C@H]3CO[C@](Cn4ccnc4)(c4ccc(Cl)cc4Cl)O3)cc2)CC1`: the outcome in assay [1], in [10] and in assay [11] was inactive. For the same molecule, the Potency result (in assay [8]; in assay [5]; in the assay with Papain (Carica papaya); in assay [9]) was “inactive” in each case. Besides, the Potency in [12] was 49.4 µM (active).
As to `C[C@@H](c1ncncc1F)[C@](O)(Cn1cncn1)c1ccc(F)cc1F`, the result in assay [1] was inactive. For the same molecule, the Potency result (in [8]; in assay [5]; in assay [13]; in the assay with Papain (Carica papaya)) was “inactive” in each case.
As for `Cc1cccc(-c2[nH]ncc2-c2ccc3ncccc3n2)n1`, the outcome in assay [1] was inactive. In addition, the Potency entry in [8] and in assay [5] was “inactive” each time.
`O=c1cc(N2CCOCC2)oc2c(-c3ccccc3)cccc12`: the Potency result in [8], in assay [2], in [3] and in assay [5] was “inactive” in each case. The max response in [4] is -28.5% (inactive). In addition, the Potency in [6] was 4.17 µM (active); in assay [7], 2.63 µM (active).
With `Nc1nc(OCc2ccccc2)c2[nH]cnc2n1`, the result in [1] was inactive. The Potency entry (in [8]; in assay [5]; with Papain (Carica papaya)) was “inactive” in each case.
Turning to `O=C(c1ccccc1)c1ccc2n1CCC2C(=O)O` (configuration not stated), the outcome in assay [1] was inactive. In addition, the Potency result (in assay [8]; in assay [5]; in [14]; in assay [15]; with Papain (Carica papaya); in [6]) was “inactive” in each case. Further, in assay [7], the Potency result is “inactive”.
`NNc1nncc2ccccc12`: the outcome in [1] was inactive. Moreover, the Potency result (in assay [8]; in [5]; in assay [14]; in assay [13]; in assay [15]; in the assay with Papain (Carica papaya)) was “inactive” in each case. For the same molecule, the Potency result in [6] and in assay [7] was “inactive” each time.
Take `Clc1ccc2c(N3CCN(CCCN4CCN(c5ccnc6cc(Cl)ccc56)CC4)CC3)ccnc2c1`: the result in assay [1] was inactive. For the same molecule, the Potency result (in assay [8]; in assay [5]; with Papain (Carica papaya); in assay [6]; in assay [7]) was “inactive” in each case.
Regarding `CN(C)c1ccc(O)c2c1C[C@H]1C[C@H]3[C@H](N(C)C)C(=O)C(C(N)=O)=C(O)[C@@]3(O)C(=O)C1=C2O`, the Potency result in assay [8], in assay [2], in assay [3], in [13], in assay [15] and in assay [6] was “inactive” each time. Also, the Potency entry in assay [7] is “inactive”. The max response in [4] is 11.6% (inactive). The Potency entry in assay [5] is “inactive and 31.6 µM (active)”. The outcome in assay [16] was inactive.
With `COc1ccc2cc([C@H](C)C(=O)O)ccc2c1`, in [1], the result was inactive. Moreover, the Potency entry (in assay [8]; in assay [14]; with Papain (Carica papaya)) was “inactive” each time.
Regarding `Oc1ccc(-c2nc(-c3ccc(F)cc3)c(-c3ccncc3)[nH]2)cc1`, the outcome in [1] was inactive. The Potency entry (in assay [8]; in assay [5]; with Papain (Carica papaya)) was “inactive” throughout. Further, the Potency in assay [17] is 39.8 µM (active); in assay [6], 5.25 µM (active); in [7] it was 14.8 µM (active).
Turning to `CCOC(=O)C1=C(O)C(=O)N(Cc2ccccc2)C1`, the result in assay [1] was inactive. In addition, the Potency entry (in [8]; in [5]; in the assay with Papain (Carica papaya); in assay [6]; in assay [7]) was “inactive” in each case.
As to `c1cnc2cc3c(cc2n1)C1CNCC3C1`, the result in [1] was inactive. Besides, the Potency entry (in [8]; in assay [5]; in assay [14]; in [13]; in [15]; with Papain (Carica papaya)) was “inactive” each time. Moreover, the Potency entry in assay [6] and in [7] was “inactive” each time.
For the molecule `Cc1nccn1CC1CCc2c(c3ccccc3n2C)C1=O` (configuration not stated), the Potency result in assay [8], in [5], in assay [14], in assay [15], in [6] and in [7] was “inactive” each time. In addition, in assay [13], the Potency was 11 µM (active) and 13.5 µM (active).
For `COc1cc(OC)c(C(=O)CCCN2CCCC2)c(OC)c1`, the Potency result in assay [8], in assay [5], in assay [14], in assay [15], in [6] and in assay [7] was “inactive” throughout. In addition, the Potency in assay [13] is 11 µM (active).
`Cc1nc2n(c(=O)c1CCN1CCC(c3noc4cc(F)ccc34)CC1)CCCC2`: the Potency entry in assay [8], in [5], in assay [14], in assay [15], in assay [6] and in assay [7] was “inactive” in each case. In addition, the Potency in [13] was 2.75 µM (active).
On to `CCc1nc(N)nc(N)c1-c1ccc(Cl)cc1`, for which the Potency entry in assay [8], in [5], in assay [14] and in assay [15] was “inactive” each time. Further, the Potency in assay [13] is 12.3 µM (active); in assay [6], 2.37 µM (active) and 2.95 µM (active); in assay [7] it was 3.35 µM (active) and 4.17 µM (active).
For `CN(c1nccc(=O)[nH]1)C1CCN(c2nc3ccccc3n2Cc2ccc(F)cc2)CC1`, the Potency entry in assay [8], in [5] and in assay [14] was “inactive” in each case. Further, the Potency in [13] was 12.3 µM (active).
With `CCC[C@@H]1C[C@@H](C(=O)N[C@@H]([C@H]2O[C@H](SC)[C@H](O)[C@@H](O)[C@H]2O)[C@@H](C)O)N(C)C1`, the Potency entry in [8], in assay [5], in [14], in assay [13] and in assay [15] was “inactive” in each case. Besides, in assay [16], the call was inactive.
Take `Nc1ncn([C@H]2C[C@H](O)[C@@H](CO)O2)c(=O)n1`: the Potency entry in assay [8], in assay [5], in [14], in assay [13] and in assay [15] was “inactive” each time. Moreover, the Potency in assay [6] was 266 nM (active) and 742 nM (active); in [7], 133 nM (active) and 1.18 µM (active).
Turning to `COC(=O)N[C@H](C(=O)N[C@@H](Cc1ccccc1)[C@@H](O)CN(Cc1ccc(-c2ccccn2)cc1)NC(=O)[C@@H](NC(=O)OC)C(C)(C)C)C(C)(C)C`, the Potency result in assay [8], in assay [5] and in assay [14] was “inactive” each time.
